Our source for the Potency, activity change, negative = inhibition and outcome values is PubChem BioAssay (NCATS).

The nature of experiment [1]: Primary qHTS to identify inhibitors of SARS-CoV-2 cell entry (AID 1645846; calls by dose curve; further: nearly all actives have a fitted effect of over 45% in size; further: potency means the concentration at half of the fitted maximal effect). The note with it: SARS-CoV-2 pseudovirus cell entry assay, luminescence; activity change, negative = inhibition: at 57.1 µM (top of the series) unless noted. In a few lines:
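HEK293-ACE2 (Expi293F, stable hACE2), 1500 cells/well, o/n 37C; cpd 23 nL pin, 1 h; MLV-PP w/ SARS-CoV-2-S (Wuhan-Hu-1, Δ19 C-term); 48 h 37C; Bright-Glo luminescence; normalized vs S-PP and bald PP.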
A general note: qHTS replaces the single test concentration by a dilution series.

The nature of experiment [2]: Primary qHTS for inhibitors of nuclear receptor binding SET domain protein 2 (NSD2) in an RCH-ACV wild type WT cells (2C) (AID 1645877). Further: nearly all actives have a fitted effect of over 70% in size. Further: potency means the concentration at half of the fitted maximal effect.
Experiment [3] in a line: qHTS assay to identify inhibitors of the type 1 interferon - major histocompatibility complex class I in skeletal muscle: Counter screen cell viability and HiBit confirmation (AID 1347412). Further: potency means the concentration at half of the fitted maximal effect. On activity change, negative = inhibition: on the % scale 0 is the no-effect control and ±100 the full control effect. On all read-outs here: nearly all actives have a fitted effect of over 60% in size. The note with it: iHSKM muscle cells + IFN-b, HiBiT or CellTiter-Glo, 24 h; for activity change, negative = inhibition: at 45.9 µM (top of the series). An outline of the steps: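 Duplicate plates, pinned identically: one read for HiBiT-tagged endogenous HLA-B luminescence, the other for ATP-content viability via CellTiter Glo. Cells were genome-engineered human myoblasts given 4 ng/ml IFN-b; compounds 12-pt, 1:3 from 46 uM final; 24 hr exposure.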

A short description of experiment [4]: Primary qHTS for inhibitors of nuclear receptor binding SET domain protein 2 (NSD2) in an isogenic RCH-ACV NSD2 p.E1099K mutant (9B) (AID 1645876). Further: nearly all actives have a fitted effect of over 70% in size. Further: potency means the concentration at half of the fitted maximal effect.
Experiment [5] can be described thus: qHTS for differential inhibitors of proliferation of Plasmodium falciparum line Dd2 (AID 1882). Further: nearly all actives have a fitted effect of over 65% in size. Further: potency means the concentration at half of the fitted maximal effect.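 On activity change, negative = inhibition: compound exposure of 72 h on infected erythrocytes; plate controls were DMSO vehicle for no effect and 0.29 µM artemisinin for full effect.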 The note with it: Potency: Plasmodium falciparum Dd2 proliferation inhibition. In a few lines: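 RBC culture, 0.3% parasitemia / 2.5% Hct final; cpd added by pin tool in DMSO; 72 h, 37 C, 5% CO2; lysis buffer + SYBR Green I, o/n RT dark; FI 485/535; norm. to artemisinin 0.29 uM and DMSO.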

Experiment [6] is described as follows: qHTS for differential inhibitors of proliferation of Plasmodium falciparum line 7G8 (AID 1815).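 Further: parasite growth measured after three days of incubation.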 Further: potency means the concentration at half of the fitted maximal effect.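 On activity change, negative = inhibition: plate controls were vehicle wells for no effect and reference inhibitor wells for full effect.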
A short description of experiment [7]: qHTS Assay for Modulators of Human Peripheral Myelin Protein 22 (PMP22) Expression/Activity (AID 1967; active means well fitted curve in the direction sought with a large enough effect in the signal ratio; the % refers to the signal ratio;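 further: 0% = untreated cells and 100% end not stated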). An outline of the steps: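 Mouse MSC80 Schwann line, Pmp22 promoter–CBG68 reporter, EF-alpha–CBR internal control. 24h compound exposure, 37 °C/5% CO2, DMEM + 10% FBS. Readout: corrected green/red luminescence ratio, normalized to untreated cells; concentration-response curves fitted and classified.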

Experiment [8] deals with RecQ-like DNA helicase BLM (Homo sapiens) (UniProt P54132). Nature of the experiment: qHTS Validation Assay for Inhibitors of Bloom's syndrome helicase (BLM) (AID 2364).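 Further: plate controls were DMSO vehicle for no effect and enzyme-free control for full effect.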 In a few lines:
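BLM 50 nM in 25 mM Tris-HCl pH 8.0, 5 mM NaCl, 2 mM MgCl2, 1 mM DTT, 0.01% Tween-20, 2.5 ug/ml poly(dI-dC); 15 min cpd preinc, RT. Start: 200 nM forked DNA + 2 mM ATP (final). TAMRA read, 2 reads 2 h apart.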

A short description of experiment [9]: qHTS for differential inhibitors of proliferation of Plasmodium falciparum line GB4 (AID 1816).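 Further: parasite growth measured after 72 h incubation.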 Further: potency means the concentration at half of the fitted maximal effect.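 On activity change, negative = inhibition: 0% = vehicle DMSO and -100% = reference inhibitor.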 The note with it: Potency: Plasmodium falciparum GB4 proliferation inhibition.

Records with an inconclusive call do not appear. The source holds several records for some structures; these can differ, active in one and inactive in another. Calls of active or inactive are those of the source. Unless noted, the call rests on the fitted dose curve; in most records, active means well fitted curve in the direction sought with a large enough effect; inconclusive means small, poorly fitted or top-dose-only effect, or another doubt; inactive means no such curve, though single readings can be large; an effect the other way counts as inactive or inconclusive.

RecQ-like DNA helicase BLM (Homo sapiens), sequence (P54132 whole entry, looked up): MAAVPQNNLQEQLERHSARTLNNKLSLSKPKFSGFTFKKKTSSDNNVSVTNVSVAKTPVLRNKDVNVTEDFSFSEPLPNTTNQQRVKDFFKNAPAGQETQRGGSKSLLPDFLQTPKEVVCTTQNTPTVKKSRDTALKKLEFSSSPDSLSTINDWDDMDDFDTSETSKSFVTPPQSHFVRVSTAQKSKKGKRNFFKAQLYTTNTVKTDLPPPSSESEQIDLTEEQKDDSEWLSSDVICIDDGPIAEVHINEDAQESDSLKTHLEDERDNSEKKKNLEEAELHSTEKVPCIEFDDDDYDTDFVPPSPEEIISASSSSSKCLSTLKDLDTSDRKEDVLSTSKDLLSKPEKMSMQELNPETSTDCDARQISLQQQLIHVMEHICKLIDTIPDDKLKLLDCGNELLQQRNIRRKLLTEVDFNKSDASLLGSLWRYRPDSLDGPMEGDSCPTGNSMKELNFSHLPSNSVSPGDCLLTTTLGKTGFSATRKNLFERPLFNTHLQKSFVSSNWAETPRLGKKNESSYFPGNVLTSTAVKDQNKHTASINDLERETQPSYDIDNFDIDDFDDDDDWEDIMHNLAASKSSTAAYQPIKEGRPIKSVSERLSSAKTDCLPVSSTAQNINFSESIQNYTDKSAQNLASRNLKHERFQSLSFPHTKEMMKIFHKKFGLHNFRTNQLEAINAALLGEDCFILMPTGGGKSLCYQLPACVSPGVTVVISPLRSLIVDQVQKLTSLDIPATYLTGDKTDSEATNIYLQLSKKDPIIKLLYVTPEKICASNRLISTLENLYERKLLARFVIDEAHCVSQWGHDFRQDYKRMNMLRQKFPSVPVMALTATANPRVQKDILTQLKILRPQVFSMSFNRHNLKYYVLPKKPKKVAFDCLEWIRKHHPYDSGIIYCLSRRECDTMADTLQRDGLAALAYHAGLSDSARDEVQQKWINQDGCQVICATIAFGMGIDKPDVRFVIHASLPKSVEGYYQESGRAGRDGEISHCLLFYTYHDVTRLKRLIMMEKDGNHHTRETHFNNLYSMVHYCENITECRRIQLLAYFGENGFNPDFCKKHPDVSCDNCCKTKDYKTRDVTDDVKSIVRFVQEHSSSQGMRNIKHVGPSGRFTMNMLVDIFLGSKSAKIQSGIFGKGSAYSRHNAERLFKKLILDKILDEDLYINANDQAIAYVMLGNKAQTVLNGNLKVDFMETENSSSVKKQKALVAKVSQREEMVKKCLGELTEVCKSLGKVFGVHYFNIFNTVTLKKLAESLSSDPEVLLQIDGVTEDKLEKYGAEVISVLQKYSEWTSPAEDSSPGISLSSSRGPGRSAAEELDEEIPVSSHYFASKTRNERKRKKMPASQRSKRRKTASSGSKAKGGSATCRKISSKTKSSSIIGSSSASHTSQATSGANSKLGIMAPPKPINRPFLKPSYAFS

With `COC(=O)[C@]12CCC(C)(C)C[C@H]1[C@H]1C(=O)C=C3[C@@]4(C)C=C(C#N)C(=O)C(C)(C)[C@@H]4CC[C@@]3(C)[C@]1(C)CC2`, the Potency in experiment [1] is 1 µM (active); in experiment [2], 5.9 µM (active); in experiment [3] (HiBiT), 1.57 µM (active).

As to `C[C@]12COC(=O)C[C@@H]1CC[C@@H]1[C@@H]2CC[C@@]2(C)[C@H]1CC[C@]2(C)O`, the activity change, negative = inhibition in experiment [1] was -8.16%.

Turning to `CC(N[C@H]1C[C@@H]1c1ccccc1)c1ccc2c(c1)OCCO2` (stereo partly specified), the activity change, negative = inhibition in [1] was -4.37%. The Potency result in experiment [4] and in experiment [2] was “inactive” in each case.

Regarding `CC1(C)CC[C@]2(NC(=O)C(C)(F)F)CC[C@]3(C)[C@H](C(=O)C=C4[C@@]5(C)C=C(C#N)C(=O)C(C)(C)[C@@H]5CC[C@]43C)[C@@H]2C1`, the Potency in [1] was 1 µM (active); in experiment [2], 7.42 µM (active); in experiment [3] (HiBiT) it was 1.57 µM (active).

Consider `Cn1c(COP(=O)(NCCBr)NCCBr)cnc1[N+](=O)[O-]`, for which the activity change, negative = inhibition in experiment [1] is -15%. Besides, the Potency in experiment [2] is 18.6 µM (active).

In the case of `CC(C)[C@]12O[C@H]1[C@@H]1O[C@@]13[C@@]1(C)CCC4=C(COC4=O)[C@@H]1C[C@@H]1O[C@@]13C2=O`, the activity change, negative = inhibition in experiment [1] was -93.1%; in experiment [3] (Viability) it was 4.52% (inactive). The Potency in experiment [4] is 0.0372 µM (active); in [2], 0.0332 µM (active); in experiment [3] (HiBiT), 0.0497 µM (active).

Take `C[C@@H](C1CC[C@@]2(O)C3=CC(=O)[C@@H]4C[C@@H](O)[C@@H](O)C[C@]4(C)[C@H]3CC[C@]12C)[C@H](O)CCC(C)(C)O` (stereo partly specified): the activity change, negative = inhibition in [1] was -30.2%. Besides, the Potency result in [4] and in experiment [2] was “inactive” throughout.

For the compound `C=C(C)[C@@H]1CCC(C)=C[C@H]1c1c(O)cc(CCCCC)cc1O`, the Potency in [4] is 18.6 µM (active); in experiment [2] it was 20.9 µM (active). Further, the activity change, negative = inhibition in [3] (Viability) is 5.14% (inactive).

For `CCCCCCC(C)(C)c1cc(O)c2c(c1)OC(C)(C)C1CC=C(CO)C[C@H]21` (stereo partly specified), the activity change, negative = inhibition in experiment [1] is -8.86%. Further, the Potency entry in experiment [4] and in experiment [2] was “inactive” throughout. Besides, in [3] (Viability), the Potency is 35.2 µM (active).

For the compound `Cc1c(N)nc([C@H](CC(N)=O)NC[C@@H](N)C(N)=O)nc1C(=O)N[C@H](C(=O)N[C@@H](C)[C@H](O)[C@@H](C)C(=O)N[C@@H](C(=O)NCCc1nc(-c2nc(C(=O)NCCC[S+](C)C)cs2)cs1)[C@@H](C)O)C(O[C@H]1O[C@H](CO)[C@H](O)[C@@H](O)[C@H]1O[C@H]1O[C@H](CO)[C@@H](O)[C@H](OC(N)=O)[C@@H]1O)c1cnc[nH]1` (stereo partly specified), in [1], the Potency was 1.12 µM (active) and the activity change, negative = inhibition was -97.2%. Moreover, the Potency result in [4] is “inactive”.

`O=C(CBr)N1CC([N+](=O)[O-])([N+](=O)[O-])C1`: the activity change, negative = inhibition in experiment [1] is -11.3% [at 114 µM].

For the compound `CC(=O)OC[C@H]1O[C@@H]([S-])[C@H](OC(C)=O)[C@@H](OC(C)=O)[C@@H]1OC(C)=O.CC[PH+](CC)CC.[Au]`, the Potency in experiment [1] was 1.26 µM (active); in experiment [4], 0.742 µM (active); in experiment [2], 0.742 µM (active); in [3] (HiBiT), 1.11 µM (active).

On to `CCC1/C=C/C=CCC(C)C(O)[C@@](C)(O)C(=O)C(C)C(O)C(C)C(=O)C(C)C(O)C(C)C=CC(=O)O[C@H]2C(C)C(CC1)O[C@]1(CCC(C)C(CC(C)O)O1)C2C` (stereo partly specified), for which the activity change, negative = inhibition in experiment [3] (HiBiT) is -31.9% (inactive); in experiment [3] (Viability) it was -23.7% (inactive).

Take `C[C@@H]1CC[C@@]2(OC1)O[C@H]1C[C@H]3[C@@H]4CC=C5C[C@@H](O[C@@H]6O[C@H](CO)[C@@H](O[C@@H]7O[C@@H](C)[C@H](O)[C@@H](O)[C@H]7O)[C@H](O)[C@H]6O[C@@H]6O[C@@H](C)[C@H](O)[C@@H](O)[C@H]6O)CC[C@]5(C)[C@H]4CC[C@]3(C)[C@H]1[C@@H]2C`: the Potency in experiment [1] was 12.6 µM (active); in experiment [4], 2.35 µM (active); in experiment [2] it was 3.32 µM (active); in experiment [3] (HiBiT) it was 22.2 µM (active); in experiment [3] (Viability) it was 17.6 µM (active).

For the compound `C=C[C@H]1CN2CCC1C[C@@H]2[C@@H](O)c1ccnc2ccccc12` (stereo partly specified), the activity change, negative = inhibition in [1] was -29.6%. The Potency entry in [4] and in experiment [2] was “inactive” throughout.

`C/C1=C/C[C@@H](/C(C)=C/c2csc(C)n2)OC(=O)C[C@H](O)C(C)(C)C(=O)[C@H](C)[C@@H](O)[C@@H](C)CCC1`: the activity change, negative = inhibition is -64.3% in [1] and -15.3% (inactive) in experiment [3] (Viability). Further, the results for the Potency in experiment [4] and in experiment [2] were 0.0525 µM (active) and 0.0417 µM (active), respectively.

On to `N#CC(=Cc1ccc(O)c(O)c1)C(N)=S`, for which the Potency entry in experiment [5] was “inactive”.

As to `Oc1ccc2c3c1O[C@H]1[C@@H](O)CC[C@@]4(O)C(C2)N(CC2CCC2)CCC314` (stereo partly specified), the Potency result in experiment [6] and in experiment [5] was “inactive” each time. The compound was classed as inactive in experiment [7] and in experiment [8].

For the compound `C[C@H]1C2Cc3ccc(O)cc3[C@]1(C)CCN2CC1CC1`, the values for the Potency in [9] and in [5] were 11.2 µM (active) and 7.94 µM (active), respectively. For the same compound, the result in experiment [7] and in experiment [8] was inactive.

`C#CCN(C)C(C)Cc1ccccc1` (stereo unspecified): the Potency entry in [6], in experiment [9] and in experiment [5] was “inactive” throughout. Besides, the outcome in experiment [7] and in experiment [8] was inactive.

Turning to `NNCc1cccc(O)c1`, the Potency in experiment [6] was 12.6 µM (active).

In the case of `CC(C)(O)C1C2OC(=O)C1[C@]1(O)C[C@H]3O[C@]34C(=O)O[C@H]2[C@]14C` (stereo partly specified) (tested in a mixture with another compound), the Potency entry in experiment [6], in experiment [9] and in [5] was “inactive” in each case.

For the compound `C[C@H]1OC[C@@H](C[N+](C)(C)C)O1`, the Potency entry in experiment [6], in [9] and in experiment [5] was “inactive” throughout. For the same compound, the call in experiment [7] and in [8] was inactive.

Consider `CCCN(CCC)C(=O)Cc1c(-c2ccc(Cl)cc2)nc2c(Cl)cc(Cl)cn12`, for which, in [7], the outcome was inactive.

With `CN1CCC23CCCC[C@H]2C1Cc1ccc(O)cc13` (stereo partly specified), the Potency in [6] is 6.31 µM (active); in [5] it was 5.01 µM (active). The result in [7] was inactive.

Consider `COc1cc(C=C(C#N)C#N)cc(O)c1O`, for which the Potency in experiment [9] was 12.6 µM (active).

As for `CCCN1CCC[C@@H]2Cc3n[nH]cc3C[C@H]21`, the Potency entry in experiment [9] and in experiment [5] was “inactive” each time. For the same compound, the call in [7] was inactive.

As to `CCNC(=O)[C@H]1O[C@@H](n2cnc3c(N)ncnc32)[C@H](O)[C@H]1O`, the Potency result in experiment [6], in [9] and in experiment [5] was “inactive” throughout. Moreover, the result in experiment [7] was inactive.

Take `CCCC[N+]1(C)C2CC(OC(=O)C(CO)c3ccccc3)CC1C1OC12` (stereo unspecified): the Potency entry in [6], in [9] and in experiment [5] was “inactive” in each case.

Regarding `COc1ccc2c3c1O[C@H]1C(=O)CC[C@@]4(O)C(C2)N(CC2CC2)CCC314` (stereo partly specified), in experiment [7], the compound was called inactive.

In the case of `CCC(CO)NC(=O)[C@@H]1C=C2c3cccc4[nH]cc(c34)C[C@H]2N(C)C1` (stereo partly specified), the Potency in experiment [6] was 10 µM (active).

As for `CCN(CC)C(=O)N[C@@H]1C[C@@H]2c3cccc4[nH]cc(c34)C[C@H]2N(C)C1`, the figures for the Potency in experiment [6] and in experiment [9] were 5.62 µM (active) and 6.31 µM (active), respectively.

Regarding `C[C@]12CC[C@H]3[C@@H](CCC4C[C@H](O)CC[C@@]43C)[C@@H]1CC[C@@H]2O` (stereo partly specified), the Potency result in [6], in experiment [9] and in experiment [5] was “inactive” throughout. Besides, the outcome in [7] and in experiment [8] was inactive.
